Of roughly 7,900 targets only a part is listed; those with a hit were picked by preference. About 0.6% of all pairs of compound and target were hits.
compound: Cc1nc(Nc2n[nH]c3c2CN(C(=O)N[C@H](CN(C)C)c2ccccc2)C3(C)C)c2sccc2n1; test: log2 fold change, soluble protein after heating vs DMSO (PISA); higher = thermal stabilisation; K562 cells, 10 uM, 30 min; active = over 0.2 and 3.5 SD of the protein, either way, in both replicates (recomputed)
Method in brief: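 K562 cells at 2×10^6 cells/mL were given 10 μM compound for 30 min. Aliquots then went through 3 min of heating across 48°C-58°C, were pooled, and were extracted in PBS with 0.5% NP-40 at 4°C, and the supernatant after 21,000xg for 90 min was quantified by TMTpro 16plex LC-MS/MS with channel sums equalised. Thermal stability relative to control samples, from duplicates, is given as log2 fold change.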

Chain of UniProt Q8WUI4 (Q8WUI4 whole entry, looked up): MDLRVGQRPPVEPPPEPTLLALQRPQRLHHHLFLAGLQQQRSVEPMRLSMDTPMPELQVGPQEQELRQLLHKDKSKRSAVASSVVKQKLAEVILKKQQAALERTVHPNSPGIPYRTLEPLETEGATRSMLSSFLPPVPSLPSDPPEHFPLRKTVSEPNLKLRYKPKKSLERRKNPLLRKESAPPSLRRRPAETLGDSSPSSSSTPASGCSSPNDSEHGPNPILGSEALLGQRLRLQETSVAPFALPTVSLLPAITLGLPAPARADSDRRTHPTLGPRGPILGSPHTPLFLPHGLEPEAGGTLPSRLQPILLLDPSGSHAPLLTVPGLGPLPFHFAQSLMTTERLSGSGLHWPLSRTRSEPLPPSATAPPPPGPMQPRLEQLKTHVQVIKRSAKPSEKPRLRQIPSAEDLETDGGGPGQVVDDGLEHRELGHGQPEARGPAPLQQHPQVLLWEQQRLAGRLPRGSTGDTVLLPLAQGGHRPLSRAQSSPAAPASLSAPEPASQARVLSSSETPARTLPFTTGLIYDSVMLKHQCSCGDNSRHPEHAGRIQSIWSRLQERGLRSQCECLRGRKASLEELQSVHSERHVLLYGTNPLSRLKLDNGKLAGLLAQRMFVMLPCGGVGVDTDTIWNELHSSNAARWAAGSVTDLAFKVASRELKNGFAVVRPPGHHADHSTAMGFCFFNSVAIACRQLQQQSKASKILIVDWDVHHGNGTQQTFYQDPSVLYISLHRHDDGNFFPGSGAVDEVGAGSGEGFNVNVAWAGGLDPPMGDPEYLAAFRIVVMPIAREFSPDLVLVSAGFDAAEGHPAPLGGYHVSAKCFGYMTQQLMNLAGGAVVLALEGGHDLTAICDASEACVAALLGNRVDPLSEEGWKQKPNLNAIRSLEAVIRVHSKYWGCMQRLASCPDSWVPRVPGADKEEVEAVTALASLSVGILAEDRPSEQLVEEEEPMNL
Chain of UniProt Q02790 (Q02790 whole entry, looked up): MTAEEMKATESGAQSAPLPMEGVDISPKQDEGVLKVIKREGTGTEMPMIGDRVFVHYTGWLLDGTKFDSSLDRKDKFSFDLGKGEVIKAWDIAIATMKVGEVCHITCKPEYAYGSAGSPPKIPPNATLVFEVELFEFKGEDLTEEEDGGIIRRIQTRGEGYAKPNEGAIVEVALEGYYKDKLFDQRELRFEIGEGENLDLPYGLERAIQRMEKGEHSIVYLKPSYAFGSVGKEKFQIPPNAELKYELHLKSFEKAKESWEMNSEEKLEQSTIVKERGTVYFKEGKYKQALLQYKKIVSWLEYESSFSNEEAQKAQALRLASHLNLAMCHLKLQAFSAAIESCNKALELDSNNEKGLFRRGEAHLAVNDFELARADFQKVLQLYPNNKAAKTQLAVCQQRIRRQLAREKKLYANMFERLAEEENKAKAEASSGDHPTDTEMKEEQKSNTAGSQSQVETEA
Chain of UniProt Q06546 (Q06546 whole entry, looked up): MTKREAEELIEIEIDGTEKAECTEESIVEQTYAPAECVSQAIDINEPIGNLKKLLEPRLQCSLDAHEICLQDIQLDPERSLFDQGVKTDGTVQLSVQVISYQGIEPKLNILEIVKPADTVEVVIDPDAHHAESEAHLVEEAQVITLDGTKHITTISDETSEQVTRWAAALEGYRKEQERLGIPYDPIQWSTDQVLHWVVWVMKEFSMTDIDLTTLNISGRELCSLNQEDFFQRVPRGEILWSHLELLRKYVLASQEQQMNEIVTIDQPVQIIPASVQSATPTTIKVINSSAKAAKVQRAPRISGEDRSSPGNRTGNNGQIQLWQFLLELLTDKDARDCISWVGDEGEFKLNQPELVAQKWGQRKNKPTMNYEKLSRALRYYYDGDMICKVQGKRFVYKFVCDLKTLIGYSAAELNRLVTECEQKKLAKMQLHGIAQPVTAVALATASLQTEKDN
Chain of UniProt P21695 (P21695 whole entry, looked up): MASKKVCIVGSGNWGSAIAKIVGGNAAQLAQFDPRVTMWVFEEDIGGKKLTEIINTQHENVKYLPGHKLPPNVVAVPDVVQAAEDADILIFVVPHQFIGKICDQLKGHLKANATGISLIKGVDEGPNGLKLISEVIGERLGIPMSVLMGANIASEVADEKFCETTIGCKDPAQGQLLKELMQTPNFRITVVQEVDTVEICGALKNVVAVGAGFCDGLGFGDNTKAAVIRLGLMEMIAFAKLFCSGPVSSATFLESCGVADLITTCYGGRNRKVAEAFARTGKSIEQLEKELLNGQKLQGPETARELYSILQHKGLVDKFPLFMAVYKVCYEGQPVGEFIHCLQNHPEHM
Chain of UniProt P13807 (P13807 whole entry, looked up): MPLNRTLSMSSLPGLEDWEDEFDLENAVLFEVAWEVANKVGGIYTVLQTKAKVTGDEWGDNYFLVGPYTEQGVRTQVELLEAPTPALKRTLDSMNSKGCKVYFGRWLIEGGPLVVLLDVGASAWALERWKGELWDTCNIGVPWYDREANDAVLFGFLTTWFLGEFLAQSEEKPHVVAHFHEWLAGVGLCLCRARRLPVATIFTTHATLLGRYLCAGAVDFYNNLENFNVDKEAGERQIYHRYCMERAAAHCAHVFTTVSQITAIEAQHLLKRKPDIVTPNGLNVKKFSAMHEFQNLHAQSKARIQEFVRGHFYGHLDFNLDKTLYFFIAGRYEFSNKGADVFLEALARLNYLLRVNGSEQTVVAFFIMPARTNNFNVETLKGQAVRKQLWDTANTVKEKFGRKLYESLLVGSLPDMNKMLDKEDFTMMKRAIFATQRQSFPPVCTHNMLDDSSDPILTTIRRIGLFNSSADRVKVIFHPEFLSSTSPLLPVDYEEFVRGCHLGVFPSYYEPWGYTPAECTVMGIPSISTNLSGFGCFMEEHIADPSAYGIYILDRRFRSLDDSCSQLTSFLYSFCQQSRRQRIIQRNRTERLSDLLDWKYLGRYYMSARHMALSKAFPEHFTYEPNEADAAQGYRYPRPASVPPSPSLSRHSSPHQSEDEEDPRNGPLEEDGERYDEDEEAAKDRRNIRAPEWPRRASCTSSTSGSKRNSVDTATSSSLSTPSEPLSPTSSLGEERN
Chain of UniProt P60520 (P60520 whole entry, looked up): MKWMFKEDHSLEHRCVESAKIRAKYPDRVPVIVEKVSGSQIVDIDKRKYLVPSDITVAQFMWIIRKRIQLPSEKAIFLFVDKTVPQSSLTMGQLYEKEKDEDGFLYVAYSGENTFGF
Chain of UniProt Q9BVP2 (Q9BVP2 whole entry, looked up): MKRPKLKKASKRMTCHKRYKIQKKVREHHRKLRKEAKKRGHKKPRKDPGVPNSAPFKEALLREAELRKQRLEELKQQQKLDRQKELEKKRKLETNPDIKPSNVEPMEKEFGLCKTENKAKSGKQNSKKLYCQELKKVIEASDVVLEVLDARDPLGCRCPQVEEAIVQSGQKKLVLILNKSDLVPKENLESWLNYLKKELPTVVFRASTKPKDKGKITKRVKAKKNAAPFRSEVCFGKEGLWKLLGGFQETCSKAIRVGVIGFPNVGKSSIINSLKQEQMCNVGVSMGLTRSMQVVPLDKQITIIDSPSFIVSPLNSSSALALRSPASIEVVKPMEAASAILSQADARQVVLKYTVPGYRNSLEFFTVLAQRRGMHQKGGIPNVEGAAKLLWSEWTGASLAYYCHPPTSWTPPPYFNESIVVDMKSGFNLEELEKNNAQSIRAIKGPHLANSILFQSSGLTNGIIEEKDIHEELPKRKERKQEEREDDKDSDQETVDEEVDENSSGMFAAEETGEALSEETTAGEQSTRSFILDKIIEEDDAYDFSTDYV
Chain of UniProt Q86VQ1 (Q86VQ1 whole entry, looked up): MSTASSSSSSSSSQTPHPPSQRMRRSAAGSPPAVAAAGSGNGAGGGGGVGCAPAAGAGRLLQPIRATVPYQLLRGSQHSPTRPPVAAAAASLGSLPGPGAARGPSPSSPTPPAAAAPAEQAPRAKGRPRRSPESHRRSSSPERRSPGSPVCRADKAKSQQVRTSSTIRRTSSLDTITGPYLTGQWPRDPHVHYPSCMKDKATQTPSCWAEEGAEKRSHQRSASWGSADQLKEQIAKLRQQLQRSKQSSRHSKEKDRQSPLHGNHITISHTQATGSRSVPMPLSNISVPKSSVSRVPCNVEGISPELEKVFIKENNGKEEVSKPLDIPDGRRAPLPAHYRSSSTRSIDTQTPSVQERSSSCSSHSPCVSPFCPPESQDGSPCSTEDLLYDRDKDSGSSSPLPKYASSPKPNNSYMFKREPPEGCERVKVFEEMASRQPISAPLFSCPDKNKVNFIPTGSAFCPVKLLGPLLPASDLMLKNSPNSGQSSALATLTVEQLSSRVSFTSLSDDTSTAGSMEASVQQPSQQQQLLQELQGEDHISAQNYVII
Chain of UniProt Q70Z53 (Q70Z53 whole entry, looked up): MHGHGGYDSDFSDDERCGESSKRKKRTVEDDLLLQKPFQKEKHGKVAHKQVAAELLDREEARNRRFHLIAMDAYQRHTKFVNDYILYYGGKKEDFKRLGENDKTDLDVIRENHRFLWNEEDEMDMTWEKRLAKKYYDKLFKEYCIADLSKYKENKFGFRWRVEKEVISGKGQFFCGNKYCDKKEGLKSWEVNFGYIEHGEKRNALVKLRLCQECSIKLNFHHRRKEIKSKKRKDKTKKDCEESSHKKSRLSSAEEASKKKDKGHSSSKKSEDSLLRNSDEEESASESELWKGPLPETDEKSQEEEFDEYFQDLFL
Chain of UniProt P48507 (P48507 whole entry, looked up): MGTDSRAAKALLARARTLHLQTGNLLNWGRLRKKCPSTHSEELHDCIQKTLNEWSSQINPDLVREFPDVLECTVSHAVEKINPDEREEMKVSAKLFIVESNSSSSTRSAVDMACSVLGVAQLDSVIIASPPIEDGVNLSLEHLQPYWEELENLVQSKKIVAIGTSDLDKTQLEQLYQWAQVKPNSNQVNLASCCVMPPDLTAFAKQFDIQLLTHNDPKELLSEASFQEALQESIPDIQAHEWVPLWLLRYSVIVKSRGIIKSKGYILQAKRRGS
Chain of UniProt P52657 (P52657 whole entry, looked up): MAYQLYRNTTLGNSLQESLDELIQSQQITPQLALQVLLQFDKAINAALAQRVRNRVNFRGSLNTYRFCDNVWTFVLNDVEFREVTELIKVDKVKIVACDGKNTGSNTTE

log2 fold change, active:
HDAC7 isoform 5 (UniProt Q8WUI4) -0.378, FASTKD1 (UniProt Q53R41) 0.54

log2 fold change, inactive:
GABPA (UniProt Q06546) -0.115, FRA10AC1 isoform 3 (UniProt Q70Z53) -0.039, GINS2 (UniProt Q9Y248) -0.031, GNAS (UniProt Q5JWF2) -0.02, GYS1 (UniProt P13807) -0.18, HEXB (UniProt P07686) 0.032, HDAC1 (UniProt Q13547) -0.021, FKBP4 (UniProt Q02790) -0.011, GATD1 (UniProt Q8NB37) -0.016, GSTT1 (UniProt P30711) -0.019, HDAC10 (UniProt Q969S8) -0.075, GPD1 (UniProt P21695) 0.054, HDAC2 (UniProt Q92769) 0.009, FKBP3 (UniProt Q00688) 0.041, FBXO9 (UniProt Q9UK97) -0.354, GOPC (UniProt Q9HD26) 0.05, GNL3 (UniProt Q9BVP2) 0.011, GIGYF2 (UniProt Q6Y7W6) -0.105, GSTP1 (UniProt P09211) -0.017, GNL1 (UniProt P36915) 0.05, GTF3A (UniProt Q92664) -0.219, GEMIN2 (UniProt O14893) 0, FUT8 (UniProt Q9BYC5) 0.006, GLCCI1 (UniProt Q86VQ1) -0.103, FAT1 (UniProt Q14517) 0, GLRX3 (UniProt O76003) -0.022, IFRD1 (UniProt O00458) 0.056, IDI1 isoform 2 (UniProt Q13907) 0.022, HEATR3 (UniProt Q7Z4Q2) -0.088, GABARAPL2 (UniProt P60520) -0.028, GTPBP6 (UniProt O43824) 0.069, GCLM (UniProt P48507) -0.015, GTF2A2 (UniProt P52657) 0.022
